The panel holds about 79,000 compounds, 15% with a hit somewhere; the sample as a whole holds those more often. Values without a mark were called inactive. The source made the active and inactive calls. No stated cut-off is given here; in the data, active means growth inhibition above about 70%; inactive means the rest.
Assay: NCI Yeast Anticancer Drug Screen. Data for the cln2 rad14 strain (AID 165);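 further: 0% = growth equal to vehicle treated cultures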
Details: S. cerevisiae cln2 rad14 strain, active compounds read high
Description: Growth inhibition of yeast strains with defined genetic alterations is measured as a screen for potential anti-cancer activity. Selected strains with alterations in DNA damage repair or cell cycle control were exposed to compounds and growth inhibition was measured relative to vehicle treated controls. The strain used in this assay is cln2 rad14

[1] = at 5.0 µM (retest, dose inferred, filed as 0.5)
[2] = at 50.0 µM (retest, dose inferred, filed as 5.0)

Compound	growth inhibition [1]	growth inhibition [2]	growth inhibition (at 50.0 µM)
O=C(CNS(=O)(=O)Cc1ccccc1)NNc1ccccc1	8%	33%	60%
Cc1cc(Cl)ccc1NC(=O)/C(Cl)=C1/Sc2ccccc2NC1=O	23%	57%	-5.3%
CC(=O)Oc1ccc(N2C(=O)C3c4[nH]c5ccccc5c4C4CCC(C(C)(C)C)CC4C3C2=O)cc1 (stereo unspecified)	83% (active)	98% (active)	98.6% (active)
COC(=O)c1oc([N+](=O)[O-])c(Cl)c1Cl	10%	99% (active)	98.5% (active)
CC(C)c1[nH]nc(C(N)=O)c1N=NN(C)C	-55%	-43%	5.65%
CCCCCCCCCCCCCCCCNC(=O)/C(=C\c1ccc(Cl)c(Cl)c1)NC(=O)c1ccccc1	46%	-10%	59.2%
O=C1C=CC(=O)N1c1ccc2c(c1)OCO2	-4%	98% (active)	99% (active)
Cc1c(-c2ccccc2)[nH]c2ccccc12	51%	99% (active)	92.3% (active)
On1cnc(=S)c2[nH]cnc21	13%	97% (active)	1.85%
CSc1s[s+]c(SC)c1-c1ccccc1	26%	59%	–
Cc1onc(-c2ccccc2Cl)c1C1=N/C(=C/c2cc(Cl)cc(Cl)c2O)C(=O)O1	72% (active)	60%	71.5% (active)
OCCN(CCO)c1ccc2c(c1)Cc1ccccc1-2	6%	6%	-2.7%
CC1OC(OC2CCCc3c(O)c4c(c(O)c32)C(=O)c2ccccc2C4=O)CC(N)C1O (stereo unspecified)	-3%	98% (active)	43.9%
COc1ccc(/C=C2\SC(=S)N(C=C3C(=O)NC(=S)NC3=O)C2=O)cc1OC	-25%	33%	37.6%
